Measured values: PubChem BioAssay (NCATS)
Values without a mark were called inactive. Records with an inconclusive call do not appear. Entries that show only a call come without a potency. Activity calls are given as the source filed them. Unless noted, calls follow the shape of the dose curve; as a rule, active = well fitted curve in the direction sought with a large enough effect; inconclusive = small, poorly fitted or top-dose-only effect, or another doubt; inactive = no such curve, though single readings can be large; an effect the other way counts as inactive or inconclusive.

Legend:
[1] = qHTS assay for measurement of the activity of small molecule inhibitors on Zika virus induced Caspase-3 activity in human iPSC derived neural progenitor cells (hNPCs) (AID 1224857); also: nearly all actives have a fitted effect of over 65% in size
In short: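 Percent inhibition of virus-induced caspase-3/7 luminescence (Caspase-Glo), scaled between uninfected cells and Zika-infected cells. hNPCs received compound 1 hr before ZIKV at 2 FFU/cell, with 6 hours infection at 37 C.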

[2] = qHTS assay for measurement of the activity of small molecule inhibitors on Zika virus induced Caspase-3 activity in human astrocytoma cells (AID 1224859)
In short: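 Luminescent caspase-3/7 read-out (30 min reagent, room temperature) in human SNB-19 cells infected 6 h with ZIKV (2 FFU/cell) after 1 h compound pre-incubation; Data were normalised to uninfected and infected wells.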

[3] = NS1 protein of Zika virus - qHTS assay to identify small molecule inhibitors in human HEK 293 cells (AID 1347053); also: series mostly up to about 46 µM; nearly all actives have a fitted effect of over 55% in size
In short: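 HEK 293 cells pretreated with compound for 1 h, then infected with ZIKV MR766 (MOI 0.5) for 24 h at 37 C. NS1 detected by TR-FRET with two anti-NS1 antibodies; normalized to uninfected (0%) and infected (100%) wells.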

[4] = qHTS of pediatric cancer cell lines to identify multiple opportunities for drug repurposing: Primary screen for TC32 cells (AID 1347089); also: nearly all actives have a fitted effect of over 60% in size; also: potency is read from the fitted curve at half-maximal effect
In short: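 Luminescent ATP read-out (CellTiter-Glo) of metabolically active TC32 cells after 48 h exposure. Concentration-response curves came from 11-point (MIPE, 0.78 nM–46 µM) or 8-point (NPC, 0.59 nM–46 µM) primary titrations; follow-up used 11 points.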

[5] = qHTS of pediatric cancer cell lines to identify multiple opportunities for drug repurposing: Primary screen for DAOY cells (AID 1347090); also: nearly all actives have a fitted effect of over 55% in size; also: potency is read from the fitted curve at half-maximal effect
In short: (§1)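 Eight- or eleven-point concentration series, 48 h treatment at 37 degrees C in growth media; readout CellTiter-Glo luminescence. Potency and efficacy were taken from the concentration-response curves.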

[6] = qHTS of pediatric cancer cell lines to identify multiple opportunities for drug repurposing: Primary screen for SJ-GBM2 cells (AID 1347091)
In short: as §1

[7] = Natriuretic polypeptide receptor (hNpr1) antagonism - Pilot counterscreen GloSensor control cell line (AID 1347045; calls by dose curve; also: potency is read from the fitted curve at half-maximal effect)
In short: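 Luminescence was read before and 20 min after adding 50 uM SNP, which stimulates soluble guanylyl cyclase. The HEK293 cells expressing the GloSensor cGMP sensor had been preloaded with 2% reagent for 2 h and treated with compound.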

[8] = biological target: T1, Tyrosine-protein phosphatase non-receptor type substrate 1 (Homo sapiens) + Leukocyte surface antigen CD47 (Homo sapiens) (UniProt P78324+Q08722); experiment: CD47-SIRPalpha protein protein interaction - LANCE assay qHTS validation (AID 1347057; active = well fitted curve in the direction sought with a large enough effect in the signal ratio, with a control signal flat, not every such curve was filed as active; the % refers to the signal ratio; also: series mostly up to about 38 µM)
In short: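 First, His-tagged CD47 and Eu-labelled anti-His antibody met the compound for 30 min; next, site-specifically biotinylated SIRPalpha was added for 30 min; finally streptavidin-APC was added before reading the TR-FRET ratio.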

[9] = biological target: T1, Tyrosine-protein phosphatase non-receptor type substrate 1 (Homo sapiens) + Leukocyte surface antigen CD47 (Homo sapiens); experiment: CD47-SIRPalpha protein protein interaction - Alpha assay qHTS validation (AID 1347059);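 also: bead proximity luminescence from CD47 binding SIRPalpha after compound preincubation with SIRPalpha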
In short: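 Soluble extracellular domains: Avi-tag biotinylated SIRPalpha (25 nM) preincubated 30 min RT with compound, then 6His-CD47 (12.5 nM) 30 min; Ni-NTA acceptor and streptavidin donor beads (10 ug/mL) 30 min, AlphaScreen read. PBS pH 7.4, 0.05% IGEPAL.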

[10] = biological target: Parathyroid hormone/parathyroid hormone-related peptide receptor (Homo sapiens) (UniProt Q03431); experiment: qHTS for PTHR1 Agonists: Optimization Screen against the NCGC LOPAC library (AID 1347079);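 also: GloSensor cAMP luminescence in HEK-293 GP2 cells expressing human PTHR1 with IBMX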
In short: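 Agonist readout: GloSensor cAMP luminescence, read after 15 min at room temperature. HEK-293-derived GP2 line carries PTHR1; compounds tested as a titration for 1 hr at 37C in presence of IBMX. M-PTH (1-15) served as control.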

[11] = biological target: Atrial natriuretic peptide receptor 2 (Homo sapiens) (UniProt P20594); experiment: Natriuretic polypeptide receptor (hNpr2) antagonism - Pilot subtype selectivity assay (AID 1347050; calls by dose curve)
In short: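 cGMP-sensor HEK293/hNpr2 cells; 2% GloSensor reagent 2 h RT; compounds 30 min; baseline luminescence read; 1 nM hNppC agonist 20 min RT; final luminescence read by CCD camera. Antagonism = reduced post-agonist signal.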

[12] = qHTS of pediatric cancer cell lines to identify multiple opportunities for drug repurposing: Primary screen for A673 cells (AID 1347092); also: nearly all actives have a fitted effect of over 45% in size
In short: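 Cell viability of A673 measured by CellTiter-Glo ATP luminescence after 48 hours compound exposure. Dilution series spanned 0.78 nM to 46 µM (MIPE, 11-point) or 0.59 nM to 46 µM (NPC, 8-point); bortezomib 2.3 uM positive control.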

T1 sequence (P78324 whole entry, looked up): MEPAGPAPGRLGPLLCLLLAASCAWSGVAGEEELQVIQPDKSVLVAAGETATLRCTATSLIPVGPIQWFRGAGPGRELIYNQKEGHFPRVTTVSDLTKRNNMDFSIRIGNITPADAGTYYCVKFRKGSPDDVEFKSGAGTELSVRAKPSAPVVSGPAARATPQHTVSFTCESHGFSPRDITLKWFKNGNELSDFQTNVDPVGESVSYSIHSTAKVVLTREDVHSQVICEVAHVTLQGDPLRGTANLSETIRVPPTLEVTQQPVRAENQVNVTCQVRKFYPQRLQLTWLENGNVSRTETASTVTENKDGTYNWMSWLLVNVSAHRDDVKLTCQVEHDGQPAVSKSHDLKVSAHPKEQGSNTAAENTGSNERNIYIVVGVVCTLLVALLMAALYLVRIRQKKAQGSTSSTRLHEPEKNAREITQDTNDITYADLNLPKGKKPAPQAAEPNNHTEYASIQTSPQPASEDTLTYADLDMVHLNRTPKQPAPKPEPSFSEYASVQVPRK
T1 sequence (Q08722 whole entry, looked up): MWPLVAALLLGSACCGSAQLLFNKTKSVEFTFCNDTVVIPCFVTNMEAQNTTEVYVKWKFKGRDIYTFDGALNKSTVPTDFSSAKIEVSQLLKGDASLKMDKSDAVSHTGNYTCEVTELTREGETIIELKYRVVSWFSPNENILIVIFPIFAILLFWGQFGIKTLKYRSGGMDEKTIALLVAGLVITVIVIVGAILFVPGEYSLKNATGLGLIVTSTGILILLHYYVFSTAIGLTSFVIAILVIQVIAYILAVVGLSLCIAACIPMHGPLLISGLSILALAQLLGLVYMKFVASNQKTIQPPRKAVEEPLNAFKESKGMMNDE
Sequence of Parathyroid hormone/parathyroid hormone-related peptide receptor (Homo sapiens) (Q03431 whole entry, looked up): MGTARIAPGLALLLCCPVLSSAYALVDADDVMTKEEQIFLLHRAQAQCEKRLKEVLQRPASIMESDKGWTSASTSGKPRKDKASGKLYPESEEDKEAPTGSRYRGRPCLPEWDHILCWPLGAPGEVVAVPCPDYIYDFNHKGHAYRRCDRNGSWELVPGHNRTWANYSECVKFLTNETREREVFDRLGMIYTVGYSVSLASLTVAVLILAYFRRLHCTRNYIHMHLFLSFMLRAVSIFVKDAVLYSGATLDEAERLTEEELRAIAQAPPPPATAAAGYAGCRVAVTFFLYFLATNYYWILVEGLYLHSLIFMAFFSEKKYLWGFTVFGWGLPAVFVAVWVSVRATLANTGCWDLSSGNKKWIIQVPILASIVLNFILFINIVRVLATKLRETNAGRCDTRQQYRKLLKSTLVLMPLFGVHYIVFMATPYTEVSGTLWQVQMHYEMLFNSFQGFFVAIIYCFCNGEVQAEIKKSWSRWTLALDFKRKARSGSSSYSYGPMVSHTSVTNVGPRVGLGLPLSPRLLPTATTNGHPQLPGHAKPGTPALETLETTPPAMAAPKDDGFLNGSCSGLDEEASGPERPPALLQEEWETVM
Sequence of Atrial natriuretic peptide receptor 2 (Homo sapiens) (P20594 whole entry, looked up): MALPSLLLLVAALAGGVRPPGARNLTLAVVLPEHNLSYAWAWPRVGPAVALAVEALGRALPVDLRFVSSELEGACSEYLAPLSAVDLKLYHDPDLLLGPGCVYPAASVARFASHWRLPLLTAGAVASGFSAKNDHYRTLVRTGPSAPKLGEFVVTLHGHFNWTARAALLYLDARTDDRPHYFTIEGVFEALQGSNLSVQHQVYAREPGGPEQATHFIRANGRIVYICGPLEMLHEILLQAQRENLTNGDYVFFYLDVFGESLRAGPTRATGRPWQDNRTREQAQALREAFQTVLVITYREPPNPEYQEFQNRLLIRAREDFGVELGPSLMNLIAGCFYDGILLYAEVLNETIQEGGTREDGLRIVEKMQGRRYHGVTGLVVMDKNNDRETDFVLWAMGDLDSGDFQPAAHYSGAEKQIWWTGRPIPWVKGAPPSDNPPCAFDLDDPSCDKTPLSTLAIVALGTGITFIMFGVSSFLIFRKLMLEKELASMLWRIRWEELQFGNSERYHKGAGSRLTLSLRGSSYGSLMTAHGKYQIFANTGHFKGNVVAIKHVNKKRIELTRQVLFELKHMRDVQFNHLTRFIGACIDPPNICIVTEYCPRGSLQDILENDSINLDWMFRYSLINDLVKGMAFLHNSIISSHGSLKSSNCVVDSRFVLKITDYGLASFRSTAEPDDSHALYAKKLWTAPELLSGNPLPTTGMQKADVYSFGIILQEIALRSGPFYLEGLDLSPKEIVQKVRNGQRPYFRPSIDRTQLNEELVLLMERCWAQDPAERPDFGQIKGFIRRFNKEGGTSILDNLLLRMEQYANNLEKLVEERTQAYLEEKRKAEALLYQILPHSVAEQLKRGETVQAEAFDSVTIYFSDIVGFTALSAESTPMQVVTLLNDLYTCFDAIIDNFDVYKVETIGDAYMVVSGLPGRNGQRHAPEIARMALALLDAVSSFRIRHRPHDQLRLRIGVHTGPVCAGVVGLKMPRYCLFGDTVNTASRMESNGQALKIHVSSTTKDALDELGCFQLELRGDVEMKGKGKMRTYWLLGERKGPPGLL

## Cn1c(=O)c2c(ncn2CC(=O)O)n(C)c1=O
[1]
  Potency: inactive
[2]
  outcome: inactive
[3]
  Potency: inactive
[4]
  Potency: inactive
[5]
  Potency: inactive
[6]
  Potency: inactive

## O=S(=O)(O)c1ccc2nc(-c3ccccc3)[nH]c2c1
[1]
  Potency: inactive
[2]
  outcome: inactive
[3]
  Potency: inactive

## COc1c(C)c2c(c(O)c1C/C=C(\C)CCC(=O)OCCN1CCOCC1)C(=O)OC2
[1]
  Potency: inactive
[2]
  outcome: inactive
[3]
  Potency: inactive
[4]
  Potency: 0.745 µM (active)

## CNC[C@H](O)[C@@H](O)[C@H](O)[C@H](O)CO
[1]
  Potency: inactive
[2]
  outcome: inactive
[3]
  Potency: inactive
[4]
  Potency: inactive
[5]
  Potency: inactive
[6]
  Potency: inactive

## C/C=C(/C(=C/C)c1ccc(OC(C)=O)cc1)c1ccc(OC(C)=O)cc1
[1]
  Potency: inactive
[2]
  outcome: inactive
[3]
  Potency: inactive
[4]
  Potency: inactive

## CC(C)N(CCC(=O)c1ccc2ccccc2c1)Cc1ccccc1
[1]
  Potency: inactive
[2]
  outcome: inactive
[7]
  Potency: 13.1 µM (active)
[8]
  outcome: inactive
[9]
  Potency: inactive
[10]
  outcome: inactive

## COC(=O)/C=C(/C)N
[1]
  Potency: inactive
[2]
  outcome: inactive
[3]
  Potency: inactive
[4]
  Potency: inactive
[5]
  Potency: inactive
[6]
  Potency: inactive

## Cc1ccc(Cl)c(OCC(O)CNC(C)(C)C)c1 (centres undefined)
[1]
  Potency: inactive
[2]
  outcome: inactive
[3]
  Potency: inactive
[4]
  Potency: inactive
[5]
  Potency: inactive
[6]
  Potency: inactive

## Cc1cccc(N(C)C(=S)Oc2ccc3c(c2)CCC3)c1
[1]
  Potency: inactive
[2]
  outcome: inactive
[3]
  Potency: inactive
[4]
  Potency: inactive
[5]
  Potency: inactive
[6]
  Potency: inactive

## CN(C)CCOC1=Cc2ccccc2Sc2ccc(Cl)cc21
[1]
  Potency: inactive
[2]
  outcome: inactive
[3]
  Potency: inactive
[4]
  Potency: inactive
[5]
  Potency: inactive
[6]
  Potency: inactive

## O=C1Cc2cc(Cl)ccc2N1
[1]
  Potency: inactive
[2]
  outcome: inactive
[3]
  Potency: inactive
[4]
  Potency: inactive
[5]
  Potency: inactive
[6]
  Potency: inactive

## CCCC(=O)O[C@]1(C(=O)CC)CC[C@H]2[C@@H]3CCC4=CC(=O)CC[C@]4(C)[C@H]3[C@@H](O)C[C@@]21C
[1]
  Potency: inactive
[2]
  outcome: inactive
[3]
  Potency: inactive
[4]
  Potency: inactive
[5]
  Potency: inactive
[6]
  Potency: inactive

## CC(=O)OC[C@H]1O[C@@H](OC(C)=O)[C@H](OC(C)=O)[C@@H]1OC(C)=O
[1]
  Potency: inactive
[2]
  outcome: inactive
[3]
  Potency: inactive
[4]
  Potency: inactive
[5]
  Potency: inactive
[6]
  Potency: inactive

## CN1CCC(N(Cc2cccs2)c2ccccc2)CC1
[1]
  Potency: inactive
[2]
  outcome: inactive
[3]
  Potency: inactive
[4]
  Potency: inactive

## C[C@H](N)C(=O)N[C@@H](C)C(=O)NC1[C@H]2CN(c3nc4c(cc3F)c(=O)c(C(=O)O)cn4-c3ccc(F)cc3F)C[C@@H]12 (some centres undefined)
[1]
  Potency: inactive
[2]
  outcome: inactive
[3]
  Potency: inactive
[4]
  Potency: inactive
[5]
  Potency: inactive
[6]
  Potency: inactive

## COc1cccc2c1[C@@H]1CN(CCCCn3c(=O)[nH]c4c(sc5ncc(-c6ccccc6)nc54)c3=O)C[C@@H]1CO2
[1]
  Potency: inactive
[2]
  outcome: inactive
[7]
  Potency: inactive
[11]
  Potency: inactive
[3]
  Potency: inactive
[8]
  outcome: inactive
[9]
  Potency: inactive
[10]
  outcome: inactive

## O=C(c1cc(O)c(O)c(O)c1)c1ccc(O)c(O)c1O
[1]
  Potency: inactive
[2]
  outcome: inactive
[3]
  Potency: inactive
[4]
  Potency: inactive
[5]
  Potency: inactive

## OC1(c2ccc(Cl)cc2)CCNCC1
[1]
  Potency: inactive
[2]
  outcome: inactive
[3]
  Potency: inactive
[4]
  Potency: inactive
[5]
  Potency: inactive
[6]
  Potency: inactive

## CN1CCCN(C(c2ccccc2)c2ccc(Cl)cc2)CC1 (centres undefined)
[1]
  Potency: inactive
[2]
  outcome: inactive
[3]
  Potency: inactive
[4]
  Potency: inactive
[5]
  Potency: inactive

## Nc1ccc([N+](=O)[O-])c(C(F)(F)F)c1
[1]
  Potency: inactive
[2]
  outcome: inactive
[3]
  Potency: inactive
[4]
  Potency: inactive
[5]
  Potency: inactive

## C/C(=C(/OCCOc1ccc(Cl)cc1)c1ccc(Cl)cc1Cl)n1ccnc1
[1]
  Potency: inactive
[2]
  outcome: inactive
[3]
  Potency: inactive
[4]
  Potency: inactive
[5]
  Potency: inactive
[6]
  Potency: inactive

## CCOC(=O)Cn1cccc1-c1nc(-c2ccc(OC)cc2)c(-c2ccc(OC)cc2)s1
[1]
  Potency: inactive
[2]
  outcome: inactive
[3]
  Potency: inactive
[4]
  Potency: inactive
[5]
  Potency: inactive
[6]
  Potency: inactive

## CC(=O)N(CC(O)CO)c1c(I)c(C(=O)NCCO)c(I)c(C(=O)NCC(O)CO)c1I (centres undefined)
[1]
  Potency: inactive
[2]
  outcome: inactive
[3]
  Potency: inactive
[4]
  Potency: inactive
[5]
  Potency: inactive
[6]
  Potency: inactive

## CCN(CC)CCNC(=O)c1ccc(NS(C)(=O)=O)cc1
[1]
  Potency: inactive
[2]
  outcome: inactive
[3]
  Potency: inactive
[8]
  outcome: inactive
[9]
  Potency: inactive
[10]
  outcome: inactive

## Cc1cccc(N(C)C(=S)Oc2ccc3c(c2)C2CCC3C2)c1 (centres undefined)
[1]
  Potency: inactive
[2]
  outcome: inactive
[3]
  Potency: inactive
[4]
  Potency: inactive
[5]
  Potency: 26.6 µM (active)

## C#Cc1ccc(-c2ccccc2F)cc1
[1]
  Potency: inactive
[2]
  outcome: inactive
[3]
  Potency: inactive
[4]
  Potency: inactive
[5]
  Potency: inactive
[6]
  Potency: inactive

## CCCN(CCC)C(=O)C(CCC(=O)OCCCN1CCN(CCOC(=O)Cc2c(C)n(C(=O)c3ccc(Cl)cc3)c3ccc(OC)cc23)CC1)NC(=O)c1ccccc1 (centres undefined)
[1]
  Potency: inactive
[2]
  outcome: inactive
[3]
  Potency: inactive
[4]
  Potency: inactive

## CC(Oc1c(Cl)cccc1Cl)C1=NCCN1 (centres undefined)
[1]
  Potency: inactive
[2]
  outcome: inactive
[3]
  Potency: inactive
[4]
  Potency: inactive
[5]
  Potency: inactive
[6]
  Potency: inactive
[12]
  Potency: inactive

## C/C(=N\O)[C@@H](C)NCC(C)(C)CN[C@H](C)/C(C)=N/O
[1]
  Potency: inactive
[2]
  outcome: inactive
[3]
  Potency: inactive
[4]
  Potency: inactive
[5]
  Potency: inactive
[6]
  Potency: inactive
[12]
  Potency: inactive

## CCCCN(CCCC)C(C(N)=O)c1ccc(OC)cc1 (centres undefined)
[1]
  Potency: inactive
[2]
  outcome: inactive
[3]
  Potency: inactive
[4]
  Potency: inactive
[5]
  Potency: inactive
[6]
  Potency: inactive
[12]
  Potency: inactive

## CN(C)CCOC(c1ccccc1)c1ccc(Br)cc1 (centres undefined)
[1]
  Potency: inactive
[2]
  outcome: inactive
[3]
  Potency: inactive
[4]
  Potency: inactive
[5]
  Potency: inactive
[6]
  Potency: inactive
[12]
  Potency: inactive

## O=C1CCCc2c(O)cccc21
[1]
  Potency: inactive
[2]
  outcome: inactive
[3]
  Potency: inactive
[4]
  Potency: inactive
[5]
  Potency: inactive
[6]
  Potency: inactive
[12]
  Potency: inactive
